# Out of some 110,000 compounds screened, about 420 (0.38%) were called active. Rule as the data show it: active = inhibition above about 30% (passing the limit was not always enough); inconclusive = no clear call, values can overlap the other calls. The entries come from a sample that favours actives as a whole.
# Tested on: RmlC (dTDP-4-dehydrorhamnose 3,5-epimerase) and RmlD (dTDP-4-dehydrorhamnose reductase), coupled enzyme assay
# Assay: RmlC and RmlD coupled enzyme inhibitors, primary screen, biochemical, 384-well, compound mixtures, retest (AID 1532)
# Conditions: 384-well mixture HTS, at 5.5 µM, stronger effect = higher value
# [1] = measured here: mean retest inhibition
smiles,measurement,setting,value
COC(=O)CCCC1=CC2=CC(=O)C(C)(OC(=O)c3cccs3)C(=O)C2=CN1c1cccc(C#N)c1 (stereo not given),inhibition,,-9.55% (inactive)
Cc1ccc(NC(=O)N2CCSc3ccccc32)cc1,inhibition,,-8.05% (inactive)
COP1(=O)C[C@@H](O)[C@@H](O)[C@@H](COCc2ccccc2)O1 (stereo not given in full),inhibition,,11.1% (inactive)
CN(C(=O)c1ccno1)c1nnc(-c2cccnc2)s1,inhibition,,11.4% (inactive)
COC(=O)c1ccc(C(NC(=O)OCc2ccccc2)/C(F)=C/[C@@H](C)C(=O)O)cc1 (stereo not given in full),inhibition,,3.33% (inactive)
CCO[C@H]1OC(C(=O)N2CCN(Cc3ccccc3)CC2)=C[C@@H](c2cn(C(C)=O)c3ccccc23)[C@@H]1CCCO,inhibition,,77% (inactive)
same,inhibition,[1],8.54%
COc1ccc(C2/C=C\CN(S(=O)(=O)c3cccs3)CC(=O)N2Cc2ccc(F)cc2)cc1 (stereo not given),inhibition,,-18.6% (inactive)
CCc1nnc(SCc2cccc(F)c2)nc1CC,inhibition,,-1.83% (inactive)
Cc1cccc(Nc2nc(NCCO)nc(N3CCCC3)n2)c1,inhibition,,-9.11% (inactive)
COCOc1cc(O)c(C(=O)/C=C/c2ccc(OCOC)c(OCOC)c2)c(OCOC)c1,inhibition,,4.09% (inactive)
COc1cc(/C=C/CO)cc(OC)c1O[C@@H]1O[C@H](CO)[C@@H](O)[C@H](O)[C@H]1O,inhibition,,-10.6% (inactive)
CC(C)NC(=O)NCCCCCCS(C)=O (stereo not given),inhibition,,-13.8% (inactive)
CCCCC1=CC2=CC(=O)C(C)(OC(=O)CC)C(=O)C2=CN1CCCOC(C)C (stereo not given),inhibition,,21.9% (inactive)
CC1=C(C)C(=O)OC(C(C)C2CCC3C4CC=C5CC(OC6OC(COC7OC(CO)C(O)C(O)C7O)C(O)C(O)C6O)CC(O)C5(C)C4CCC23C)C1 (stereo not given),inhibition,,-13.2% (inactive)
C/C=C(/C)C(=O)O[C@@H]1c2cc3c(c4c2[C@@]2(CO4)C(=O)C(OC)=C(OC)C=C2C[C@@H](C)[C@H]1C)OCO3,inhibition,,-2.38% (inactive)
C/C=C(\C)C(=O)NCCN1C2=NC[C@H](Cc3ccc(O)cc3)N2C[C@@H]1Cc1ccc(OC)cc1,inhibition,,6.27% (inactive)
COC(=O)CCCC1=CC2=CC(=O)C(C)(OC(=O)c3cccs3)C(=O)C2=CN1CC(C)C (stereo not given),inhibition,,6.81% (inactive)
O=C(C1=C[C@H](c2coc3ccccc3c2=O)C[C@H](OCc2ccc(CO)cc2)O1)N1CCN(Cc2ccccc2)CC1,inhibition,,13.6% (inactive)
C=CCNC(=O)c1ccc2c3n(nc2c1)-c1ccc(C)cc1CO3,inhibition,,-4.6% (inactive)
C[C@H]1CC[C@]2(O[C@@H](CCO)C[C@@H](O)[C@@H]2O)O1,inhibition,,6.2% (inactive)
C=C1C2C[C@H](O)C(C)(C)[C@@]2(O)[C@H](O)C[C@]23C[C@@](C)(O)[C@H](CC[C@H]12)[C@H]3O (stereo not given in full),inhibition,,-7.47% (inactive)
CCO[C@H]1OC(C(=O)Nc2ccccc2)=C[C@@H](C2CC2)[C@@H]1CCCO,inhibition,,-2.12% (inactive)
COc1ccc(CCNC(=O)C2CC3Cn4c(nc5cc(C)c(C)cc54)C3N2C)cc1 (stereo not given),inhibition,,5.88% (inactive)
O=C(NCc1ccccc1)C1=C[C@@H](c2ccccc2)C[C@@H](OCCCCO)O1,inhibition,,-11.4% (inactive)
COC(=O)CCCC1=CC2=C(c3ccccc3)C(=O)C(C)(OC(=O)C3CCCC3)C(=O)C2=CN1c1ccc(OC)cc1 (stereo not given),inhibition,,6.14% (inactive)
COc1ccc2c(c1)CC[C@@H]1[C@@H]2CC[C@]2(C)C(=O)CC[C@@H]12,inhibition,,0.97% (inactive)
C#CCOCCOCCOCCNc1nc(N2CCN(C(=O)[C@H](C(C)C)n3cc(CCO)nn3)CC2)nc(N2CCN(C(=O)[C@H]([C@@H](C)CC)n3cc(CCCN=C(N)N)nn3)CC2)n1,inhibition,,9.85% (inactive)
CC(=O)Oc1ccc(NC(=O)CCC2CCCCC2)c(C(=O)O)c1,inhibition,,0.91% (inactive)
COC(=O)Cc1c(C)c2ccc(OCC(=O)NCc3ccc4c(c3)OCO4)cc2oc1=O,inhibition,,12.6% (inactive)
O=C(Oc1ccccc1)Oc1ccc2c(c1)oc(=O)c1ccccc12,inhibition,,-16.4% (inactive)
O=C(Nc1cc2ccccc2oc1=O)C1CCCCC1,inhibition,,-8.93% (inactive)
CC(=O)Oc1ccc2c(C)c(CC(C)O)c(=O)oc2c1 (stereo not given),inhibition,,100% (active)
same,inhibition,[1],151%
CC(=O)Nc1cc2ccc(OC(C)=O)cc2oc1=O,inhibition,"above what the read-out allows, likely interference",671% (active)
C=CCC1(C(=O)N(C)Cc2ccccc2)CCN(C(=O)OC(C)(C)C)CC1,inhibition,,4.78% (inactive)
NC(=O)C[C@@H]1NC(=O)CNC(=O)c2cc([N+](=O)[O-])cc(I)c2NCCC(C(N)=O)NC1=O (stereo not given in full),inhibition,,-2.76% (inactive)
O=C1c2ccccc2S(=O)(=O)c2cc(N3CCN(c4ccccn4)CC3)ccc21,inhibition,,-10.5% (inactive)
C=CCSc1nnc2c(n1)-c1cccc3cccc-2c13,inhibition,,10.4% (inactive)
COc1ccc(-c2nc3c(s2)CCc2onc(-c4ccc(Br)cc4)c2-3)cc1,inhibition,,-14.4% (inactive)
COC(C[C@@H](O)C[C@@H](O)[C@H](C)OCc1ccccc1)OC,inhibition,,1.16% (inactive)
C=CC(COCc1ccccc1)N(Cc1ccccc1)S(=O)(=O)c1ccccc1Br (stereo not given),inhibition,,14.3% (inactive)
CC(C)C[C@H](CO)Nc1nc(N(C)c2cccc(Cl)c2)c2ncn(C(C)C)c2n1,inhibition,,4.1% (inactive)
NCCCC[C@@H]1NC(=O)[C@H](CCC(=O)O)NC(=O)c2cc([N+](=O)[O-])cc(I)c2NCC[C@@H](C(N)=O)NC1=O,inhibition,,-2.74% (inactive)
COC(C[C@@H](O)C[C@H](O)[C@H](C)OCc1ccccc1)OC,inhibition,,8.66% (inactive)
COc1cccc(NC(=S)N(CCc2c(C)[nH]c3ccccc23)Cc2ccco2)c1,inhibition,,-5.74% (inactive)
O=c1cc(-c2ccccc2)[nH]c2cc(F)ccc12,inhibition,,2.31% (inactive)
C=CCCN(Cc1ccccc1)S(=O)(=O)c1ccccc1Br,inhibition,,17.6% (inactive)
COc1ccccc1-c1nnc(SCC(=O)N2CC(C)CC(C)C2)o1 (stereo not given),inhibition,,-13.8% (inactive)
COc1ccccc1-c1nc(C#N)c(N2CCC(C(N)=O)CC2)o1,inhibition,,31.8% (active)
same,inhibition,[1],33.6%
CC1CCN(c2oc(-c3ccccc3F)nc2C#N)CC1,inhibition,,19.3% (inactive)
O=C(NC1CC1)C1=C[C@H](c2coc3ccccc3c2=O)C[C@H](OCCCCO)O1,inhibition,,-32.1% (inactive)
O=C(C1=C[C@H](C2CC2)C[C@H](OCc2ccc(CO)cc2)O1)N1CCN(Cc2ccccc2)CC1,inhibition,,2.28% (inactive)
OCC[C@H]1C[C@H](O)[C@@H](O)[C@]2(CCCCO2)O1,inhibition,,7.31% (inactive)
CCCCN1C(N)=NC[C@@H]1Cc1ccccc1,inhibition,,-9.09% (inactive)
CN(C(=O)c1ccccn1)c1nnc(-c2ccccn2)s1,inhibition,,73.7% (active)
same,inhibition,[1],110%
CCn1c(=N)c(S(=O)(=O)c2ccc(F)cc2)cc2c(=O)n3ccccc3nc21,inhibition,,-13.4% (inactive)
C#CCNC(=O)C1=C[C@@H](c2ccccc2)[C@H](CCCO)[C@@H](OCC)O1,inhibition,,0.66% (inactive)
CC(=O)c1ccc2c(ccc3ccccc32)c1,inhibition,,5.48% (inactive)
Cc1cn(C)c(=O)n(C)c1=O,inhibition,,-2.57% (inactive)
COC(=O)C1=C(C(=O)OC)[C@@H]2N(C)c3ccccc3[C@@]23C[C@@H](C(=O)OC)N(C(C)=O)C3=N1,inhibition,,1.9% (inactive)
C#Cc1ccc([C@@H]2C=C(C(=O)O)O[C@H](OCCCCO)C2)cc1,inhibition,,-5.63% (inactive)
COc1ccc(-c2nnc(SCC(=O)c3ccc4c(c3)OCCO4)o2)cc1,inhibition,,-6.96% (inactive)
COc1cc(OC)c2ccc(=O)oc2c1C(CCN1CCN(c2ccccc2)CC1)c1ccc2c(c1)OCO2 (stereo not given),inhibition,,-3.48% (inactive)
C=CCOC(=O)C1=C[C@H](c2ccc(Br)cc2)C[C@H](OCCCCO)O1,inhibition,[1],3.33%
CCO[C@H]1OC(C(=O)NCc2ccccc2)=C[C@@H](c2coc3ccccc3c2=O)[C@@H]1CCCO,inhibition,,1.17% (inactive)
CC(NC(=O)Nc1ccccc1)C(c1cccs1)N1CCN(c2ccccc2)CC1 (stereo not given),inhibition,,10.1% (inactive)
CC1(OC(=O)CCc2ccccc2)C(=O)C=C2C=C(c3ccc(C#N)cc3)N(CCc3ccccn3)C=C2C1=O (stereo not given),inhibition,,3.85% (inactive)
C#CCCOC(=O)N1C2=NC(C(=O)OC)=C(C(=O)OC)[C@@H]3N(C)c4ccc(OC)cc4[C@]23C[C@H]1C(=O)OC,inhibition,,-9.08% (inactive)
C#CCOCCOCCOCCNc1nc(N2CCN(C(=O)C([C@@H](C)CC)n3cc(C(N)COC(=O)C(F)(F)F)nn3)CC2)nc(N2CCN(C(=O)[C@H](Cc3ccc(O)cc3)n3cc(C(N)[C@H](C)CC)nn3)CC2)n1 (stereo not given in full),inhibition,,-15.9% (inactive)
C[C@@H]1CC[C@]2(O[C@@H](CCO)C[C@H](O)[C@H]2O)O1,inhibition,,-20.2% (inactive)
CCCC[C@@H]1CN=C(N)N1CCc1cccc(F)c1,inhibition,,4.76% (inactive)
CC(=O)Nc1sc2c(c1C(c1cccc(F)c1)N1CCN(CCO)CC1)CCCC2 (stereo not given),inhibition,,-13.5% (inactive)
C[C@@H](C(=O)N1CCNCC1)n1cc(CCC(=O)O)nn1,inhibition,,-10.6% (inactive)
CCO[C@@H]1OC(C(=O)N2CCOCC2)=C[C@H](C)[C@H]1CCCO,inhibition,,-9.82% (inactive)
O=c1[nH]snc1-c1c(Cl)cccc1Cl,inhibition,,-15.8% (inactive)
CCO[C@@H]1OC(C(N)=O)=C[C@H](c2ccc(Br)cc2)[C@H]1CCCO,inhibition,,3.81% (inactive)
NC(=O)CC[C@@H]1NC(=O)[C@@H]2CCCN2C(=O)c2cc([N+](=O)[O-])cc(F)c2NCCC[C@@H](C(N)=O)NC1=O,inhibition,,-71.2% (inactive)
